Measured potencies and affinities stand elsewhere. Results filed as inconclusive are left out. The source made the active and inactive calls. Unless noted, the rule behind the calls is not given here.
Columns and labels:
[1] = RMG-1 ovarian cancer cell viability loss – cherry-pick, dose response (AID 687029;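 active = signal drop whose fitted half-maximal concentration is at most twice the top valid dose, in every test run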;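 note: cells exposed to compound for 96 hours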)
[2] = CMV-driven luciferase expression suppression in HEK293 – cell-based, luminescence, dry powder, counter-screen for Pax8 inhibitor project, dose response (AID 743020;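 active = signal-lowering compounds whose fitted half-maximal concentration is at or below twice the top tested dose in every run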;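 note: HEK293 cells stably expressing the CMV luciferase reporter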)
[3] = general cell-killing toxicity readout – plate reader, dry powder samples, cytotoxicity control for PAX8 inhibitor project, dose response (AID 743021)
[4] = IGROV1 cell killing – plate reader, dry powder samples, PAX8 inhibitor project, dose response (AID 743043);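 note: more negative means fewer viable cells or more cytotoxicity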
[5] = OVCAR-3 cell viability loss – plate reader, dry powder samples, PAX8 inhibitor project, dose response (AID 743044); conditions: max activity: at 35 µM, hits give low values unless noted
[6] = toxicity toward immortalized ovarian surface epithelium – cell-based, plate reader, dry powder samples, cytotoxicity control for PAX8 inhibitor project, dose response (AID 743045);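 note: 0% = neutral control median and -100% = positive control median; more negative values mean more cell killing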
[7] = A2780 cell killing – plate reader, dry powder samples, cytotoxicity control, dose response (AID 743046);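 note: 0% = neutral control wells and -100% = cytotoxic reference compound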
[8] = OVCAR8 cell viability loss – plate reader, dry powder samples, PAX8 project, dose response (AID 743197)
[9] = A549 cell cytotoxicity, dose response, cytotoxicity control, plate reader, cherry-pick, antagonist series (AID 743412);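 note: 0% = neutral control wells and -100% = positive control wells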
[10] = toxicity toward HepG2 liver cells – cell-based, plate reader, cherry-pick, antagonist series, cytotoxicity control, dose response (AID 743416);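 note: 0% = neutral control wells and -100% = positive control wells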
[11] = target: Melanocortin receptor 4 (Homo sapiens) (UniProt P32245); experiment: blockade of melanocortin 4 receptor signaling – cell-based, plate reader, cherry pick, counter-screen for LGR2 antagonist project, dose response (AID 743444)

Measured: max activity

COc1ccc(S(=O)(=O)Nc2ccc3c(c2)C(=O)N([C@H](C)CO)C[C@H](C)[C@@H](CN(C)Cc2ccc(C(F)(F)F)cc2)OCCCC[C@H](C)O3)cc1
inactive: [1] | [2] | [3] | [4] | [5] -20.9% [at 0.5 µM, hits give low values] | [6] | [7] | [8]

O=C(Nc1cccc(Cl)c1)Nc1nnc(CSCCOc2ccc(Cl)cc2)s1
inactive: [1] | [2] | [3] | [4]

C[C@H](CO)N1C[C@H](C)[C@H](CN(C)Cc2ccc(-c3ccccc3)cc2)Oc2ccc(NS(=O)(=O)c3ccc(F)cc3)cc2CC1=O
inactive: [1] | [2] | [3] | [4] | [5] -42.4% | [6] | [7]

CCOc1ccc2c(c1)C(C)=CC(C)(C)N2S(=O)(=O)c1ccc(NC(C)=O)cc1
inactive: [1] | [2] | [3]

Cc1ccc(S(=O)(=O)Nc2ccc3c(c2)C(=O)N([C@H](C)CO)C[C@@H](C)[C@H](CN(C)Cc2ccc(C(F)(F)F)cc2)OCCCC[C@@H](C)O3)cc1
inactive: [1] | [2] | [3] | [4] | [5] 6.08% [at 0.5 µM, hits give low values] | [6] | [7] | [8]

O=C(Nc1ccc(C(F)(F)F)cc1)Nc1ccc2c(c1)[C@H]1C[C@H](CC(=O)N3CCc4ccccc4C3)O[C@H](CO)[C@H]1O2
inactive: [1] | [2] | [3] | [4] | [5] 20.8% [at 0.5 µM, hits give low values] | [6] | [8]

COc1cc(C(=O)NCC(c2cccs2)N2CCOCC2)ccc1OCc1ccc(Cl)cc1 (centres undefined)
inactive: [1] | [2] | [3]

Cc1cccc(CS(=O)(=O)c2ncc(Cl)c(C(=O)Nc3ccc(F)cc3)n2)c1
inactive: [1] | [2] | [3]

COc1ccc(CN(C)C[C@H]2Oc3ccc(NC(=O)Nc4ccc5c(c4)OCO5)cc3CC(=O)N([C@H](C)CO)C[C@H]2C)cc1
inactive: [1] | [2] | [3] | [4] | [5] -9.48% [at 18 µM, hits give low values] | [6] | [7] | [8]

O=C(N/N=C/c1c[nH]c2ccccc12)c1[nH]c2ccc(Br)cc2c1-c1ccccc1
inactive: [1] | [2] | [3]

O=[N+]([O-])c1cc2c(ccc3occc32)o1
inactive: [1] | [2] | [3]

CCOC(=O)C1=CN(Cc2cccc(-c3cccnc3)c2)S(=O)(=O)N(C)C1C (centres undefined)
inactive: [1] | [2] | [3]

Cc1ccc(S(=O)(=O)Nc2ccc3c(c2)C(=O)N([C@@H](C)CO)C[C@@H](C)[C@@H](CN(C)S(=O)(=O)c2ccc(Cl)cc2)OCCCC[C@@H](C)O3)cc1
inactive: [1] | [2] | [3] | [4] | [5] -15% | [6] | [8]

Cc1ccc(C(=O)c2cc([N+](=O)[O-])ccc2N2CCCCC2)c(C)c1
inactive: [1] | [2] | [3]

C[C@@H]1CN([C@@H](C)CO)S(=O)(=O)c2ccc(C#Cc3ccc(F)cc3)cc2O[C@@H]1CN(C)C(=O)NC1CCCCC1
inactive: [1] | [2] | [3] | [4] | [5] 23.4% [at 1 µM, hits give low values] | [6] | [7] | [8]

C=C1CC(COc2ccc3c(C)c(Cl)c(=O)oc3c2)(c2ccccc2)OC1=O (centres undefined)
inactive: [1] | [2] | [3]

COc1cccc(S(=O)(=O)N(C)C[C@@H]2OCc3ccccc3-c3c(n(C)c4ccccc34)C(=O)N([C@H](C)CO)C[C@@H]2C)c1
inactive: [1] | [2] | [3] | [4] | [5] -14.8% | [6]

O=S(=O)(c1ccccc1)N1CCCCN2[C@H](CO)[C@H](c3ccc(-c4ccccc4F)cc3)[C@H]2C1
inactive: [1] | [2] | [3] | [4] | [5] -5.95% | [6] | [7]

Cc1ccc(S(=O)(=O)Nc2cccc3c2O[C@@H](CN(C)Cc2ccc(Oc4ccccc4)cc2)[C@@H](C)CN([C@H](C)CO)C3=O)cc1
inactive: [1] | [2] | [3] | [4] | [5] 15.8% [at 1 µM, hits give low values] | [6] | [7] | [8]

C[C@@H]1CCCCO[C@@H](CN(C)Cc2ccc(C(F)(F)F)cc2)[C@H](C)CN([C@H](C)CO)C(=O)c2cc(NS(=O)(=O)c3cccs3)ccc2O1
inactive: [1] | [2] | [3] | [4] | [5] -15.8% | [6] | [7] | [8]

C[C@H](CO)N1C[C@H](C)[C@@H](CN(C)Cc2ccc(Cl)c(Cl)c2)Oc2ccc(NC(=O)Nc3ccc(F)cc3)cc2CC1=O
inactive: [1] | [2] | [3] | [4] | [5] -44% | [6]

COc1ccc(S(=O)(=O)Nc2ccc3c(c2)C(=O)N([C@H](C)CO)C[C@@H](C)[C@H](CN(C)C(=O)Nc2ccc(C(F)(F)F)cc2)OCCCC[C@H](C)O3)cc1
inactive: [1] | [2] | [3] | [4] | [5] -37.1% | [6] | [8]

C[C@@H]1CCCCO[C@@H](CN(C)Cc2ccc(Cl)c(Cl)c2)[C@H](C)CN([C@H](C)CO)C(=O)c2cc(NC(=O)Nc3ccc(C(F)(F)F)cc3)ccc2O1
inactive: [1] | [2] | [3] | [4] | [5] 52.8% [at 0.26 µM, hits give low values] | [6] | [7] | [8]

C[C@H](CO)N1C[C@H](C)[C@@H](CN(C)C(=O)C2CCCCC2)OCCCC[C@H](C)Oc2ccc(NS(=O)(=O)c3ccc(Cl)cc3)cc2C1=O
not listed: [5] | [9] | [10] | [11]
inactive: all other assays above

Cc1nc(SCC(=O)Nc2nc3ccccc3s2)c(C#N)c(C)c1C
inactive: [1] | [2] | [3] | [9]

C[C@H]1CCCCO[C@H](CN(C)C(=O)C2CCCCC2)[C@@H](C)CN([C@@H](C)CO)C(=O)c2cc(NC(=O)Nc3ccc(F)cc3)ccc2O1
inactive: [1] | [2] | [3] | [5] -23.8% | [6] | [7] | [8]

C[C@@H]1CN([C@@H](C)CO)C(=O)Cc2cc(NC(=O)Nc3ccc(C(F)(F)F)cc3)ccc2O[C@@H]1CN(C)S(=O)(=O)c1ccc(Cl)cc1
inactive: [1] | [3]

Cc1ccc(S(=O)(=O)Nc2ccc3c(c2)CC(=O)N([C@@H](C)CO)C[C@H](C)[C@@H](CN(C)C(=O)Nc2ccc(C(F)(F)F)cc2)O3)cc1
inactive: [1] | [2] | [4] | [5] 7.6% [at 2.1 µM, hits give low values] | [6] | [7] | [8]

CC(=O)Nc1ccc(S(=O)(=O)c2ccnc3cc(Cl)ccc23)cc1
inactive: [1] | [2] | [3] | [10] | [11]

C[C@@H]1CN([C@H](C)CO)C(=O)c2cc(NC(=O)Nc3ccc(C(F)(F)F)cc3)ccc2O[C@@H](C)CCCCO[C@@H]1CN(C)C(=O)c1ccccc1
inactive: [1] | [2] | [3] | [4] | [6] | [7]

— PubChem BioAssay
